# Results published in PubChem BioAssay (EPA / NIEHS).
# Active and inactive are the calls of the source. Rule for the calls: active = hit-call score of the fitted dose curve at least 0.9, where 1 is the maximum; inactive = score below 0.9.
# Read-out: Cytochrome P450 (CYP24A1), CYP24A1 (gene 1591)
# Assay: LTEA_HepaRG_CYP24A1: Life Technologies and Expression Analysis (LTEA) Assay for Cytochrome P450 (CYP24A1) using HepaRG (AID 2283478)
# Details: mRNA level, 48 h; actives raise or lower the signal
# Experimental: LTEA_HepaRG is a cell based, multiplexed-readout assay that uses HepaRG, a human liver cell line, with measurements taken at 48 hours after chemical dosing on a 96-well plate.LTEA_HepaRG_CYP24A1 is one of 102 assay component(s) measured in the LTEA HepaRG cell culture assay. It is a marker of NR mediated metabolism.Data from the assay component LTEA_HepaRG_CYP24A1 was analyzed into 1 endpoint. This assay endpoint, LTEA_HepaRG_CYP24A1, was analyzed with bidirectional fitting relative to DMSO as the negative control and baseline of activity. Using a type of inducible reporter, measures of mRNA induction for gain or loss-of-signal activity can be used to understand regulation of transcription factor activity. To generalize the intended target to other relatable targets, this assay endpoint is annotated to the cyp intended target family, where the subfamily is xenobiotic metabolism.
# A total of 1060 chemcials from the ToxCast library were tested in eight-point concentration-response experiments. Cell culture and cytotoxicity assays were conducted at Thermo Fisher Scientific's Custom Services facility (Madison, WI). A single lot of human HepaRG cells (Thermo Fisher Scientific, Frederick, MD) was used for the cell culture experiments. 96-well format collagen type I coated plates of human HepaRG cells were prepared using established methods. Briefly, cryopreserved HepaRG cells were thawed, plated at a density of approximately 100,000 cells/well in HepaRG Thaw, Plate, and General Purpose media (HPRG770, Thermo Fisher Scientific), and incubated for 48 hours. 0.5% DMSO was selected as vehicle control to balance the requisite need of DMSO in HepaRG cultures to maintain differentiation (for example, baseline metabolism, proportions of hepatocytes vs. cholangiocytes), while enabling further hepatic receptor pathway activation (for example, PXR and CAR) in response to chemical exposure. 48 hours after plating, the culture medium was replaced with HepaRG Serum-Free Incudtion Media. Cells were exposed to each test chemical in duplicate and maintained in CO2 incubators for another 48 hours. Chemical plates were thawed to room temperature and 200x concentrations of treatment groups were prepared. 8-point conentration-reponse curves were made with the highest exposure at 100 uM, followed by half-log dilutions, all in 0.5% DMSO. Each test plate contained variouse controls, induction positive controls (1mM phenobarbital), cytotoxicity positive controls ([…] aflatoxin B1), vehicle controls (0.5% DMSO), and total lysis controls (0.5% DMSO). Cell morphology images were taken using an Essen IncuCyte FLR automated microscope, with six 96-well plates imaged in about 24 minutes. Images were captured and exported and JPEG files. Spent culture media was transfered to black-well plates for the LDH assay, and remaining media was sorted at -80 C for later use. Cells were treated with RLT buffer and frozen until shipped for gene expression analysis. Total RNA was isolated from the cell suspension in 75 uL of Buffer RLT (Qiagen, Germantown, MD 20874) by Quintiles/Expression Analysis (Durham, NC) using a custom isolation procedure. Total RNA from each plate well was transferred to a preamplification plate. Fluidigm's 96.96 Dynamic ArrayTM (Fluidigm, Amsterdam, the Netherlands) technology was used for gene expression analyses by quantitative reverse transcription polymerase chain reaction (qRT-PCR, performed by Quintiles/Expression Analysis, Durham, NC)89. Standard TaqManTM Assays (Applied Biosystems/ThermoFisher Scientific, Foster City, CA) were used to assess the expression of 93 genes selected based on their selectivity and sensitivity to important hepatic receptors known to be modulated by environmental chemicals; importance in human hepatocyte functionality; and hepatotoxicity. […]
row,SMILES,outcome
1,Cc1cc(N=Nc2ccccc2C)ccc1N,inactive
2,CN(C)c1ccccc1,inactive
3,Cc1ccc(N)c(N)c1,inactive
4,CCC(C)c1ccc(O)cc1 (stereo not given),inactive
5,CC(C)(C)C(O)(CCc1ccc(Cl)cc1)Cn1cncn1 (stereo not given),inactive
6,Oc1ccc2ccc3cccc4ccc1c2c34,inactive
7,Clc1ccc(C(c2ccc(Cl)cc2)C(Cl)Cl)cc1,inactive
8,[O-][Cl+]O,inactive
9,Cc1cccc(N)c1N,inactive
10,Oc1ccccc1Cl,inactive
11,CCCCCCCCn1sccc1=O,inactive
12,ClCCOCCCl,inactive
13,Clc1ccccc1Cl,inactive
14,O=C(Oc1ccc(Br)cc1)N1CCN2CCC1CC2,inactive
15,C[N+](C)(C)CC1CO1 (stereo not given),inactive
16,OCCOCCO,inactive
17,CN(C)C(=O)Nc1ccc(Cl)cc1,inactive
18,CC(O)CCO (stereo not given),inactive
19,CC(C)(OOC(C)(C)c1ccccc1)c1ccccc1,inactive
20,c1ccc(N=Nc2ccccc2)cc1,inactive

row,SMILES,outcome
1,COC(=O)c1ccccc1N,inactive
2,CN(C)[C@@H]1C(=O)C(C(N)=O)=C(O)[C@@]2(O)C(=O)C3=C(O)c4c(O)cccc4[C@@](C)(O)[C@H]3C[C@@H]12,inactive
3,CCCCCCCCOC(=O)c1ccc(C(=O)OCCCCCCCC)c(C(=O)OCCCCCCCC)c1,inactive
4,O=C(N[C@H](c1ccccc1)[C@@H]1CN2CCC1CC2)c1c(Cl)ccc(C(F)(F)F)c1Cl,inactive
5,Brc1ccc(Oc2ccccc2)cc1,inactive
6,CO[C@@H]1[C@H](OC(=O)NC(=O)CCl)CC[C@]2(CO2)[C@H]1[C@@]1(C)O[C@@H]1CC=C(C)C,inactive
7,O=[N+]([O-])c1ccc(Oc2ccc(Cl)cc2Cl)cc1,inactive
8,CCCCCCCCCCCCCN1CC(C)OC(C)C1 (stereo not given),inactive
9,Cn1cc(-c2ccccc2)c(=O)c(-c2cccc(C(F)(F)F)c2)c1,inactive
10,Cc1ccc(N=C=O)cc1N=C=O,inactive
11,CNC(=O)Oc1cccc2c1OC(C)(C)C2,inactive
12,c1ccc(NNc2ccccc2)cc1,inactive
13,N#CC(Br)Br,inactive
14,c1ccc(C2CO2)cc1 (stereo not given),inactive
15,CC(C)(C)OOC(=O)c1ccccc1,inactive
16,O=P(OCCCl)(OCCCl)OCCCl,inactive
17,Clc1ccc(Cl)c(Cl)c1,inactive
18,COC(=O)Nc1nc2ccccc2[nH]1,inactive
19,OCCCBr,inactive
20,CN(C)c1ccc(C(=O)c2ccc(N(C)C)cc2)cc1,inactive
